The panel holds about 79,000 compounds, 15% with a hit somewhere; the sample as a whole holds those more often. The source made the active and inactive calls. Cut-off read from the data, not from the text of the source: active = growth inhibition above about 70%; inactive = the rest.
Assays:
[1] = NCI Yeast Anticancer Drug Screen. Data for the rad52 strain (AID 147);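 note: 0% = growth of vehicle-treated control cultures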; settings: S. cerevisiae rad52 mutant growth inhibition, active compounds read high
In short: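 Screen used a yeast mutant impaired in DNA repair. After compound exposure, growth was measured. Values reflect inhibition compared with vehicle-treated cells.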

[2] = NCI Yeast Anticancer Drug Screen. Data for the wt1 strain (AID 149);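 note: 0% = growth of vehicle-treated wt1 cultures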; settings: S. cerevisiae wt1 strain (SPY 50644) growth inhibition, active compounds read high
In short: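 wt1 yeast, compound-treated; % growth inhibition vs vehicle control.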

[3] = NCI Yeast Anticancer Drug Screen. Data for the mgt1 strain (AID 153); settings: S. cerevisiae mgt1 mutant growth inhibition, active compounds read high
In short: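 Genetically defined yeast (mgt1) treated with compound; inhibition of growth expressed against vehicle-treated controls.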

[4] = NCI Yeast Anticancer Drug Screen. Data for the rad50 strain (AID 155);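 note: 0% = growth of vehicle-only cultures of the same strain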; settings: S. cerevisiae rad50 strain growth inhibition, active compounds read high
In short: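 Genetically altered yeast (DNA repair pathway); compound treatment; growth inhibition vs vehicle ctrl.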

[5] = NCI Yeast Anticancer Drug Screen. Data for the mec2-1 strain (AID 157); settings: S. cerevisiae mec2-1 strain, active compounds read high
In short: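 Readout is yeast growth inhibition, normalised to vehicle-treated controls, in the mec2-1 strain exposed to compound.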

[6] = NCI Yeast Anticancer Drug Screen. Data for the rad14 strain (AID 159);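 note: 0% = growth of vehicle-treated control cultures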; settings: S. cerevisiae rad14 strain growth inhibition, active compounds read high
In short: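 Test compounds were applied to a repair-deficient yeast strain. Its growth was then compared with that of cultures given vehicle alone, and inhibition was expressed relative to those controls.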

[7] = NCI Yeast Anticancer Drug Screen. Data for the sgs1 mgt1 strain (AID 161);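 note: 0% = growth of cultures given vehicle only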; settings: S. cerevisiae sgs1 mgt1 strain, active compounds read high
In short: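 Yeast cells carrying a defined DNA-repair defect were exposed to test compounds. Growth inhibition was measured relative to vehicle-treated controls.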

[8] = NCI Yeast Anticancer Drug Screen. Data for the CLN2oe strain (AID 163);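 note: 0% = growth of vehicle-only control cultures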; settings: S. cerevisiae CLN2oe strain, active compounds read high
In short: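 Values reflect how much compound exposure reduced yeast growth, referenced to vehicle-exposed cells. Assay organism is a strain with a defined genetic change affecting cell-cycle control.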

[9] = NCI Yeast Anticancer Drug Screen. Data for the cln2 rad14 strain (AID 165);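 note: 0% = growth equal to vehicle treated cultures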; settings: S. cerevisiae cln2 rad14 strain, active compounds read high
In short: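 Relative to vehicle controls, growth inhibition of compound-treated cln2 rad14 yeast was recorded.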

[10] = NCI Yeast Anticancer Drug Screen. Data for the bub3 strain (AID 167); settings: S. cerevisiae bub3 mutant strain, active compounds read high
In short: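 Yeast carrying a defined mutation is treated with each compound, and growth is compared with that of vehicle-exposed cells to give inhibition.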

[11] = NCI Yeast Anticancer Drug Screen. Data for the wt2 strain (AID 169);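 note: 0% = growth of vehicle-treated yeast cultures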; settings: S. cerevisiae wt2 strain growth inhibition, active compounds read high
In short: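 Values express reduction in yeast growth under compound treatment, referenced to vehicle-treated cells.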

[12] = NCI Yeast Anticancer Drug Screen. Data for the mlh1 strain (AID 171);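 note: 0% = growth of vehicle-treated control cultures of the same strain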; settings: S. cerevisiae mlh1 strain growth inhibition, active compounds read high
In short: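 Steps: expose the defined-mutant yeast strain to compound; expose a parallel culture to vehicle; measure growth; express compound effect as inhibition relative to the vehicle culture.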

[13] = NCI Yeast Anticancer Drug Screen. Data for the sgs1 strain (AID 173);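 note: 0% = growth of vehicle-only control cultures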; settings: S. cerevisiae sgs1 mutant, active compounds read high
In short: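 Treat defined-mutant yeast with compound; measure growth; calculate inhibition relative to vehicle-treated cells.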

[14] = NCI Yeast Anticancer Drug Screen. Data for the mlh1 rad18 strain (AID 175); settings: S. cerevisiae mlh1 rad18 strain growth inhibition, active compounds read high
In short: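 Test agents were incubated with a yeast strain of defined genotype (DNA damage repair defect). Inhibition of growth was derived by comparison with vehicle-exposed cultures.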

[15] = NCI Yeast Anticancer Drug Screen. Data for the rad18 strain (AID 177); settings: S. cerevisiae rad18 mutant growth inhibition, active compounds read high
In short: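 A genetically defined yeast mutant impaired in DNA damage repair was treated with test compounds, then its growth was measured against cultures receiving vehicle alone.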

[16] = at 5.0 µM (retest, dose inferred, filed as 0.5)
[17] = at 50.0 µM (retest, dose inferred, filed as 5.0)

Measured: growth inhibition

N/C(=N\OC(=O)NC(Cl)=C(Cl)Cl)c1cc(C(F)(F)F)cc(C(F)(F)F)c1
inactive: [1]; at 1.2 µM -14% | [1]; at 3.7 µM -11% | [1]; at 11.0 µM -2% | [1]; at 33.0 µM 64% | [2]; at 1.2 µM 16% | [2]; at 3.7 µM -13% | [2]; at 11.0 µM -19% | [2]; at 33.0 µM 40% | [3]; at 1.2 µM -23% | [3]; at 3.7 µM 7% | [3]; at 11.0 µM 6% | [4]; at 1.2 µM -10% | [4]; at 3.7 µM -20% | [4]; [16] 34% | [4]; at 11.0 µM 6% | [4]; at 33.0 µM 59% | [4]; [17] 54% | [5]; at 1.2 µM -33% | [5]; at 3.7 µM -61% | [5]; [16] 36% | [5]; at 11.0 µM -32% | [5]; at 33.0 µM 33% | [5]; [17] 58% | [6]; at 1.2 µM -53% | [6]; at 3.7 µM -36% | [6]; at 11.0 µM -48% | [6]; at 33.0 µM 18% | [7]; [16] -1% | [8]; at 1.2 µM 25% | [8]; at 3.7 µM 11% | [8]; at 11.0 µM 7% | [8]; at 33.0 µM 66% | [9]; [16] 45% | [10]; at 1.2 µM -23% | [10]; at 3.7 µM -9% | [10]; [16] 34% | [10]; at 11.0 µM -30% | [10]; at 33.0 µM 23% | [11]; at 1.2 µM -43% | [11]; at 3.7 µM -32% | [11]; at 11.0 µM -36% | [11]; at 33.0 µM 38% | [12]; at 1.2 µM -27% | [12]; at 3.7 µM -11% | [12]; at 11.0 µM -14% | [12]; at 33.0 µM 57% | [13]; at 1.2 µM -22% | [13]; at 3.7 µM -16% | [13]; at 11.0 µM -9% | [13]; at 33.0 µM 68% | [14]; [16] 42% | [14]; [17] 67% | [15]; at 1.2 µM -20% | [15]; at 3.7 µM -21% | [15]; at 11.0 µM -2%
active: [1]; at 100.0 µM 98% | [2]; at 100.0 µM 97% | [3]; at 33.0 µM 74% | [3]; at 100.0 µM 97% | [4]; at 50.0 µM 89% | [4]; at 100.0 µM 97% | [5]; at 50.0 µM 89.3% | [5]; at 100.0 µM 95% | [6]; at 100.0 µM 96% | [7]; [17] 95% | [7]; at 50.0 µM 89.4% | [8]; at 100.0 µM 98% | [9]; [17] 94% | [9]; at 50.0 µM 89% | [10]; [17] 91% | [10]; at 50.0 µM 89.9% | [10]; at 100.0 µM 96% | [11]; at 100.0 µM 96% | [12]; at 100.0 µM 97% | [13]; at 100.0 µM 97% | [14]; at 50.0 µM 88% | [15]; at 33.0 µM 72% | [15]; at 100.0 µM 97%

O=C1Nc2ccc(Cl)c(I)c2C1=O
inactive: [1]; at 1.2 µM 3% | [1]; at 3.7 µM 10% | [1]; at 11.0 µM 7% | [1]; at 33.0 µM 32% | [2]; at 1.2 µM -11% | [2]; at 3.7 µM -13% | [2]; at 11.0 µM -11% | [2]; at 33.0 µM -14% | [2]; at 100.0 µM 45% | [3]; at 1.2 µM -11% | [3]; at 3.7 µM -13% | [3]; at 11.0 µM -5% | [3]; at 33.0 µM -3% | [3]; at 100.0 µM 59% | [4]; at 1.2 µM -6% | [4]; at 3.7 µM -11% | [4]; [16] -13% | [4]; at 11.0 µM -23% | [4]; at 33.0 µM 26% | [4]; [17] 60% | [4]; at 50.0 µM 35.5% | [5]; at 1.2 µM 2% | [5]; at 3.7 µM 16% | [5]; [16] 3% | [5]; at 11.0 µM 16% | [5]; at 33.0 µM 10% | [5]; [17] 6% | [5]; at 50.0 µM 62.4% | [5]; at 100.0 µM 58% | [6]; at 1.2 µM 8% | [6]; at 3.7 µM -1% | [6]; at 11.0 µM 1% | [6]; at 33.0 µM 11% | [7]; [16] -1% | [7]; [17] 17% | [7]; at 50.0 µM 41.9% | [8]; at 1.2 µM 5% | [8]; at 3.7 µM 21% | [8]; at 11.0 µM -1% | [8]; at 33.0 µM 5% | [8]; at 100.0 µM 47% | [9]; [16] 1% | [9]; [17] 32% | [9]; at 50.0 µM 37.1% | [10]; at 1.2 µM -14% | [10]; at 3.7 µM -5% | [10]; [16] -23% | [10]; at 11.0 µM -4% | [10]; at 33.0 µM 5% | [11]; at 1.2 µM -1% | [11]; at 3.7 µM 0% | [11]; at 11.0 µM 3% | [11]; at 33.0 µM 2% | [11]; at 100.0 µM 52% | [12]; at 1.2 µM 31% | [12]; at 3.7 µM 29% | [12]; at 11.0 µM 27% | [12]; at 33.0 µM 36% | [13]; at 1.2 µM 21% | [13]; at 3.7 µM 23% | [13]; at 11.0 µM 26% | [13]; at 33.0 µM 36% | [14]; [16] 0% | [14]; [17] 68% | [14]; at 50.0 µM 67.2% | [15]; at 1.2 µM 28% | [15]; at 3.7 µM 30% | [15]; at 11.0 µM 29% | [15]; at 33.0 µM 41%
active: [1]; at 100.0 µM 84% | [4]; at 100.0 µM 88% | [6]; at 100.0 µM 84% | [10]; [17] 70% | [10]; at 50.0 µM 79% | [10]; at 100.0 µM 90% | [12]; at 100.0 µM 83% | [13]; at 100.0 µM 92% | [15]; at 100.0 µM 91%
